Assay outcomes (PubChem)
TSHR agonist – agonists of human thyroid stimulating hormone receptor. P16473. HEK293-CNG-TSHR cells (CNG channel as cAMP sensor), membrane potential dye, cAMP. Potency, µM (doses to about 57.1 µM), inactives show at the top dose activation, hits mostly activators. 73,000 compounds, 0.48% hits. AID 926; active means well fitted activation curve with a large enough effect in the main read-out, with a control signal flat, not every such curve was filed as active; inconclusive means small, poorly fitted or top-dose-only effect, or a change in a side signal; inactive means no such curve, though single readings can be large or run the other way; % of control where 0% means no effect;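 further: the control signal comes from parental cells without the receptor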
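HEK 293 cells stably expressing TSHR and a modified CNG channel, with CNG-only parental cells as counterscreen, were preloaded 60 min at room temperature with membrane potential dye containing 100 uM RO 20-1724. Compound exposure was 30 min, and depolarization was read as fluorescence at 590 nm.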
ERK AVP block – inhibitors of vasopressin-stimulated ERK signaling pathway | HEK293-V1b, vasopressin-stimulated pERK AlphaScreen | Potency, µM (top dose mostly 57.5 µM), without a hit: top-dose activity, negative = inhibition, hits mostly inhibitors | 72,000 compounds, 0.99% hits | AID 995; further: on the % scale 0 is the no-effect control and ±100 the full control effect; nearly all actives have a fitted effect of over 55% in size
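Overnight-seeded V1b-HEK293 cells in 1% FBS got compound, then vasopressin (25 nM final, 5 min, 37C), then lysis buffer. AlphaScreen detection of phospho-ERK; activity normalized to basal and full-stimulation controls.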
CRE Fsk mod – modulators of forskolin-stimulated CRE signaling in CHO cells; CHO CRE-bla reporter (cAMP response element driving beta-lactamase), forskolin EC10, beta-lactamase ratio; Potency, µM (titrated, usually from 38.2 µM), inactives show at the highest dose activity change, negative = inhibition, most hits filed as activators; 71,000 compounds, 2.5% hits; active means well fitted activation curve with a large enough effect in the signal ratio, with a control signal flat, not every such curve was filed as active; inconclusive means small, poorly fitted or top-dose-only effect, or effect the other way, or a change in a side signal; the % refers to the signal ratio; further: % of control where 0% means no effect
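CHO CRE-bla cells, overnight plating in Opti-MEM with 0.5% dialyzed FBS; cpd titration + EC10 NKH 477, 3 h 37 °C; CCF4 2 h RT; ex 405/em 460 vs 530 ratio → %Activity, AC50.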
Tau fil binding – tau filament binding; 71,000 compounds, 2% hits; Potency, µM (series often up to 57.1 µM), for inactives: at the highest dose activity change, negative = inhibition; P10636; recombinant tau filaments, thioflavin S fluorescence, 15 h; filaments grown with octadecylsulfate alongside compound; AID 596;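 further: on the % scale 0 is the no-effect control and ±100 the full control effect; actives lower thioflavin S fluorescence by blocking filaments or displacing dye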
Target sequence (P10636 whole entry, looked up): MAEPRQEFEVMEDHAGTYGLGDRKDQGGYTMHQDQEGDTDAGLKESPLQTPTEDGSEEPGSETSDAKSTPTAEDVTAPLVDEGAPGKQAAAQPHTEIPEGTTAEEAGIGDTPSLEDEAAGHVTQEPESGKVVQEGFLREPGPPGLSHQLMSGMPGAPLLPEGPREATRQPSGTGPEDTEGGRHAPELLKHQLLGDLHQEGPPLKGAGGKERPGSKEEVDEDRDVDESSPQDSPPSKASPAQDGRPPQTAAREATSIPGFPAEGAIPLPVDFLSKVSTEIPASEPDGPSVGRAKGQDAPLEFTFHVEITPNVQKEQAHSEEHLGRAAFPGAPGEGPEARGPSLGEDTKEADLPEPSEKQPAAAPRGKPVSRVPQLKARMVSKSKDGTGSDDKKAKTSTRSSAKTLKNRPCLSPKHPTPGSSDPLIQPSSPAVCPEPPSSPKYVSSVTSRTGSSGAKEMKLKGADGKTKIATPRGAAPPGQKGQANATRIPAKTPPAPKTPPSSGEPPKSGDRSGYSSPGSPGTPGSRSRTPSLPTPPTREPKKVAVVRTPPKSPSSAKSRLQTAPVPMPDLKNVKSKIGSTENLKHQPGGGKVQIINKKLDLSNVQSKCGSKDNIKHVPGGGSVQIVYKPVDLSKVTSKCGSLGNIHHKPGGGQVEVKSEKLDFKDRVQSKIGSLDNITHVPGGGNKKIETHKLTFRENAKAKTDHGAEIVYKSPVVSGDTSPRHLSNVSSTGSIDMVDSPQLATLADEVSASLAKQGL
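Read-out: ThS fluorescence, 450 nm excitation/510 nm emission; lower signal marks blocked filament formation or displaced dye. Tau at 1 uM with 30 uM ODS, 10 uM ThS, 5 mM DTT, 100 mM NaCl, 10 mM HEPES pH 7.4; 15 h, 37 C.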
HEK293 cAMP cs – parental HEK293 cAMP activation (counter-screen); parental HEK293 CNG cAMP sensor, membrane potential fluorescence; 73,000 compounds, 2.5% hits; Potency, µM (top dose mostly 57.1 µM), for the others: at the top dose activation, actives largely listed as activators; AID 938; further: % of control where 0% means no effect; nearly all actives have a fitted effect of over 55% in size
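Parental HEK 293 cells stably expressing a modified CNG channel (no TSHR) report cAMP rise as membrane depolarization. Membrane potential dye with 100 uM RO 20-1724 was loaded for 60 min at room temperature, then compound added for 30 min; fluorescence read at 590 nm.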
Starred values were filed as active, the others as inactive; [ ] = dose if it differs, or a comment. Most compounds without a hit are left out; they make up all but 7.6% or so of the library. Unless noted, the call rests on the fitted dose curve; in most records, active means well fitted curve in the direction sought with a large enough effect; inconclusive means small, poorly fitted or top-dose-only effect, or another doubt; inactive means no such curve, though single readings can be large; an effect the other way counts as inactive or inconclusive. Potency means the concentration at half of the fitted maximal effect.

COc1ccc(-c2noc(-c3ccccc3C(=O)NCc3ccco3)n2)cc1 was read as TSHR agonist inconclusive, ERK AVP block -15%, CRE Fsk mod -3%, Tau fil binding 102% and HEK293 cAMP cs 16µM*.
`C#CCCCO/N=C1/C[C@@H](O)[C@@H](O)[C@@H]2[C@@H]3C(=O)N(c4cccc(Oc5ccccc5)c4)C(=O)[C@H]3CC[C@H]12` gave TSHR agonist -1%[11.4 µM], ERK AVP block -2%[11.5 µM] and HEK293 cAMP cs 6%[11.4 µM].
For O=C(O)CC1(C(=O)O)CCCCC1 the results were TSHR agonist -2%[11.4 µM], ERK AVP block 9%[11.5 µM], CRE Fsk mod -1%[7.6 µM], Tau fil binding 6%[11.4 µM] and HEK293 cAMP cs -2%[11.4 µM].
`C=C(C)COc1ccc(-c2nc(N)ncc2-c2ccc(OC)cc2)c(O)c1` gave TSHR agonist inconclusive, ERK AVP block -28%, CRE Fsk mod inconclusive, Tau fil binding 13µM* and HEK293 cAMP cs inconclusive.
COc1ccc(Oc2cn[nH]c2-c2ccc(O)cc2O)cc1 was read as TSHR agonist inconclusive, ERK AVP block -12%, CRE Fsk mod 2%, Tau fil binding -9% and HEK293 cAMP cs 2µM*.
`COc1cccc(-c2nccc(NCc3cnc(C)cn3)n2)c1` gave TSHR agonist 7%, ERK AVP block -25%, CRE Fsk mod inconclusive, Tau fil binding 4% and HEK293 cAMP cs 9%.
For CCC(=Nc1ccc(N)cc1)C1=C(O)C(C(=O)OC)C(C)(C)CC1=O (stereo not given) the results were TSHR agonist -4%, ERK AVP block inconclusive, CRE Fsk mod -8%, Tau fil binding 16µM* and HEK293 cAMP cs -9%.
For Cc1cc(Nc2ccc(C(C)C)cc2)n2ncnc2n1 the results were TSHR agonist 13%, ERK AVP block -25%, CRE Fsk mod inconclusive, Tau fil binding 4% and HEK293 cAMP cs 5%.
Screening Cc1c[nH]c(=O)n(CCCN2CCN(c3ccccc3OCC(F)(F)F)CC2)c1=O returned TSHR agonist 11%, ERK AVP block -11%, CRE Fsk mod inconclusive, Tau fil binding inconclusive and HEK293 cAMP cs 16%.
`c1nc(N2CCCCCC2)c2[nH]cnc2n1` gave TSHR agonist 0%, CRE Fsk mod -7%, Tau fil binding inconclusive and HEK293 cAMP cs 3%.
For CCOCC(=O)Nc1nc2ccc(OC)cc2s1 the results were TSHR agonist -3%, ERK AVP block -12%, CRE Fsk mod 4%, Tau fil binding -2% and HEK293 cAMP cs 5%.
`CCc1nc(SCC(=O)NCC2CCCO2)c2oc3ccccc3c2n1` (stereo not given) gave TSHR agonist 10%, ERK AVP block -9%, CRE Fsk mod inconclusive, Tau fil binding 5% and HEK293 cAMP cs 17%.
`N#Cc1cccc(-c2ccc3ncnc(NCCN4CCOCC4)c3c2)c1` gave TSHR agonist 8%, ERK AVP block -4%, CRE Fsk mod inconclusive, Tau fil binding 13% and HEK293 cAMP cs 28%.
Screening COC(=O)c1ccc(OCC2c3cc(OC)c(OC)cc3CCN2C(=O)c2ccco2)cc1 (stereo not given) returned TSHR agonist 32µM*, ERK AVP block inconclusive, CRE Fsk mod 1.6µM*, Tau fil binding 3% and HEK293 cAMP cs 28%.
`COc1ccc(C(C)=O)cc1CSc1nc2ccccc2o1` gave TSHR agonist inconclusive, ERK AVP block 15%, CRE Fsk mod inconclusive, Tau fil binding -9% and HEK293 cAMP cs 25µM*.
For CCOc1ccc(NCC2CCOC(C)(C)C2)cc1 (stereo not given) the results were TSHR agonist 13%, ERK AVP block inconclusive, CRE Fsk mod 3.2µM*, Tau fil binding 21% and HEK293 cAMP cs 1%.
For COCCn1nnnc1C(c1ccc(OC)cc1)N1CCC(C)CC1 (stereo not given) the results were TSHR agonist 12%, ERK AVP block -4%, CRE Fsk mod 3%, Tau fil binding -7% and HEK293 cAMP cs 28%.
For COc1ccc(N2C(=O)C(Cl)=C(N(CCO)Cc3ccccc3)C2=O)cc1 the results were ERK AVP block 13µM*, CRE Fsk mod -12%, Tau fil binding -5% and HEK293 cAMP cs -8%.
Screening COc1ccccc1N1CCN(C(=O)CSc2nc(-c3ccccc3)cc(=O)[nH]2)CC1 returned TSHR agonist 19%, ERK AVP block -28%, CRE Fsk mod -8%, Tau fil binding 9% and HEK293 cAMP cs 16%.
For CN1CCN(S(=O)(=O)c2cccc(C(=O)Nc3sc4c(c3C(N)=O)CCCC4)c2)CC1 the results were TSHR agonist 12%, ERK AVP block -20%, CRE Fsk mod 0.79µM*, Tau fil binding 2% and HEK293 cAMP cs 2%.
Screening O=S(=O)(NCCOC12CC3CC(CC(C3)C1)C2)c1cccc2nsnc12 returned TSHR agonist -4%, ERK AVP block inconclusive, CRE Fsk mod 14%, Tau fil binding 16µM* and HEK293 cAMP cs 9%.
`Cc1cc(C)c2cc(C#N)c(SCC(=O)NCc3ccco3)nc2c1` gave TSHR agonist 19%, ERK AVP block 1%, CRE Fsk mod inconclusive, Tau fil binding 20µM* and HEK293 cAMP cs 28%.
CCOC(=O)CCN1C(=O)[C@H]2[C@@H]3[C@H](O)[C@H](O)CC(=O)[C@H]3CC[C@H]2C1=O was read as TSHR agonist -5%[11.4 µM], ERK AVP block 2%[11.5 µM] and HEK293 cAMP cs 3%[11.4 µM].
Screening N=c1c(C(=O)NCc2ccco2)cc2c(=O)n3ccccc3nc2n1CCc1ccccc1 returned TSHR agonist inconclusive, ERK AVP block inconclusive, CRE Fsk mod inconclusive, Tau fil binding 0.63µM* and HEK293 cAMP cs -78%.
For c1ccc(CNc2cc(-c3ccoc3)ncn2)cc1 the results were TSHR agonist 2%, ERK AVP block 5%, CRE Fsk mod inconclusive, Tau fil binding 15% and HEK293 cAMP cs 27%.
`CN(C)c1ncc2ncc(=O)n(Cc3cccs3)c2n1` gave TSHR agonist inconclusive, ERK AVP block -30%, CRE Fsk mod 7.9µM*, Tau fil binding -6% and HEK293 cAMP cs inconclusive.
`CCn1c(SCC(=O)Nc2nc3c(s2)CCCC3)nc2c1c(=O)n(C)c(=O)n2C` gave TSHR agonist 4%, ERK AVP block 14%, CRE Fsk mod -3%, Tau fil binding 4% and HEK293 cAMP cs 11%.
Screening Cc1ccccc1NS(=O)(=O)c1cccc(-c2nnc(-c3ccccc3)o2)c1 returned TSHR agonist inconclusive, ERK AVP block inconclusive, CRE Fsk mod 16%, Tau fil binding 53% and HEK293 cAMP cs 6.3µM*.
N[C@@H](Cn1cc(F)c(=O)[nH]c1=O)C(=O)O was read as TSHR agonist 9%, ERK AVP block 7%, CRE Fsk mod inconclusive, Tau fil binding 381% and HEK293 cAMP cs -2%.
CC[C@@H](CS(=O)(=O)O)[N+](=O)[O-] was read as TSHR agonist -5%[11.4 µM], ERK AVP block 11%[11.5 µM], CRE Fsk mod inconclusive, Tau fil binding 8%[11.4 µM] and HEK293 cAMP cs -1%[11.4 µM].
COc1ccc(COC(=O)N/N=C2/C[C@@H](O)[C@@H](O)[C@@H]3[C@H]4C(=O)N(c5ccc(F)cc5F)C(=O)[C@@H]4CC[C@H]23)cc1 was read as TSHR agonist -6%[11.4 µM], ERK AVP block -10%[11.5 µM] and HEK293 cAMP cs 4%[11.4 µM].
